# Test results from publication PMC7862700, “An all-to-all approach to the identification of sequence-specific readers for epigenetic DNA modifications on cytosine”.
# Assays:
# Experiment in all cases: DAPPL (digital affinity profiling via proximity ligation, sequencing); 10 mM Tris-HCl pH 7.5, 50 mM NaCl, 1 mM DTT, 4% glycerol, room temperature, 30 min; GST-TFs on glutathione beads, 16-mer random dsDNA library, 0.1% formaldehyde crosslink after washing; high values mean tight binding
# [1] = target: T1, FLI1 (Homo sapiens, UniProt Q01543 1-452); settings: protein: recombinant; tags: N-terminal GST; dsDNA, one strand shown
# T1 sequence: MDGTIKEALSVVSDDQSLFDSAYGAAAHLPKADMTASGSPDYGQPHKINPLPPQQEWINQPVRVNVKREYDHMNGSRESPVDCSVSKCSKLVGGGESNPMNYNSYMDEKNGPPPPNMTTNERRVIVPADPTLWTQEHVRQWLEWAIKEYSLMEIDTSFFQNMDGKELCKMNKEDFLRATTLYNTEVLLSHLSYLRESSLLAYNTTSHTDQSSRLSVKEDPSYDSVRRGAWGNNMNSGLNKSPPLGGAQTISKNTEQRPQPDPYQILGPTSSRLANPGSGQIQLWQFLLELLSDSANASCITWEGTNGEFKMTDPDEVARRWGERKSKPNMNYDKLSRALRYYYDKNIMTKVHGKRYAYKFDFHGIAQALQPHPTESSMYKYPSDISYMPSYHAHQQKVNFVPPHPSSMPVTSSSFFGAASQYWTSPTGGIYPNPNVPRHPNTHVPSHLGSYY
# Outline: (§1)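 Human transcription factors were made in yeast as GST fusions, captured on glutathione beads and barcoded with DNA. With a tag-only sample included, the pool was incubated with 200 nmole of a random double-stranded 16-mer DNA library in Tris/NaCl/DTT/glycerol buffer at room temperature for 30 min, then crosslinked with 0.1% formaldehyde after washing, ligated by proximity, amplified and sequenced. For binding signal, each hexamer's read frequency for a factor is divided by its frequency for the tag-only sample.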
# [2] = target: T2, ELK1 (Homo sapiens, UniProt P19419 1-428); settings: protein: recombinant; tags: N-terminal GST; dsDNA, one strand shown
# T2 sequence: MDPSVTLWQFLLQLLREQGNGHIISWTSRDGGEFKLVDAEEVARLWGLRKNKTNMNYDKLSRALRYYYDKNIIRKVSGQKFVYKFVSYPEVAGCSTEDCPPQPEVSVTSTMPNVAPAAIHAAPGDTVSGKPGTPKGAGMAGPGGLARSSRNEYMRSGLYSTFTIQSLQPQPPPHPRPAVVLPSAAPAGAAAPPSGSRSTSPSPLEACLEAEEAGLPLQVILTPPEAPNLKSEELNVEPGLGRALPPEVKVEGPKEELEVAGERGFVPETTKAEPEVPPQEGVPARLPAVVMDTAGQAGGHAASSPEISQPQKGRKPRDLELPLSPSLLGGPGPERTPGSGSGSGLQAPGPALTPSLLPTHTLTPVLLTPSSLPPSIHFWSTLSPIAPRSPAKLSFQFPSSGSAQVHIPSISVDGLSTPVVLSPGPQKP
# Outline: as §1
# [3] = target: T3, GABPA (Homo sapiens, UniProt Q06546 1-454); settings: protein: recombinant; tags: N-terminal GST; dsDNA, one strand shown
# T3 sequence: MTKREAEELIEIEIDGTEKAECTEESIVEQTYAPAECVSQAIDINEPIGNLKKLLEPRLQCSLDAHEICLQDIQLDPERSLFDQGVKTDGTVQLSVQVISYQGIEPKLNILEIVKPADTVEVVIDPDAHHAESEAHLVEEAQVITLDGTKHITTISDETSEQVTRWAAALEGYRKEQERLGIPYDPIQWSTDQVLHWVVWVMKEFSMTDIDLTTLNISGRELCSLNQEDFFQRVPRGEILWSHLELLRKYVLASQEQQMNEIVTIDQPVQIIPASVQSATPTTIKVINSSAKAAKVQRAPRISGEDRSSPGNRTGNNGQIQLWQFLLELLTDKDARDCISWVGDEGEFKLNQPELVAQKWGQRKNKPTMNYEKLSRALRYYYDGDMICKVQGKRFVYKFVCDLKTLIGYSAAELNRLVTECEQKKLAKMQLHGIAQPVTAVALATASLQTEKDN
# Outline: as §1
# [4] = target: T4, ERG (Homo sapiens, UniProt P11308 1-479); settings: protein: recombinant; tags: N-terminal GST; dsDNA, one strand shown
# T4 sequence: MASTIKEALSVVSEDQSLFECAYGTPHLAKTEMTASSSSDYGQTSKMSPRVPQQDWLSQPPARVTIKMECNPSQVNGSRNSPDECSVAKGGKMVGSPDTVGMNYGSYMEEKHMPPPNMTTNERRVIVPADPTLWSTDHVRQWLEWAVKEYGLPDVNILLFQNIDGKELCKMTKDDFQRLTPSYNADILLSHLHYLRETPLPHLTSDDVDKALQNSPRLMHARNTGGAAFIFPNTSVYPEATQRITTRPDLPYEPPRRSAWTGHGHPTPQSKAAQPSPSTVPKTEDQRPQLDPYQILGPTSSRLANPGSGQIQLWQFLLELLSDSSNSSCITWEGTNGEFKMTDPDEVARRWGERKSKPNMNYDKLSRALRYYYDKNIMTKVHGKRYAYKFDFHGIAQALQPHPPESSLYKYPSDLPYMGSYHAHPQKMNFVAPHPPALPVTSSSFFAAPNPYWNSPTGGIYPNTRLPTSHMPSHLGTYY
# Outline: as §1
# [5] = target: ELF1 (Homo sapiens, UniProt P32519 1-619); settings: protein: recombinant; tags: N-terminal GST; dsDNA, one strand shown
# Outline: as §1
# [6] = target: T5, EHF (Homo sapiens, UniProt Q9NZC4 1-300); settings: protein: recombinant; tags: N-terminal GST; dsDNA, one strand shown
# T5 sequence: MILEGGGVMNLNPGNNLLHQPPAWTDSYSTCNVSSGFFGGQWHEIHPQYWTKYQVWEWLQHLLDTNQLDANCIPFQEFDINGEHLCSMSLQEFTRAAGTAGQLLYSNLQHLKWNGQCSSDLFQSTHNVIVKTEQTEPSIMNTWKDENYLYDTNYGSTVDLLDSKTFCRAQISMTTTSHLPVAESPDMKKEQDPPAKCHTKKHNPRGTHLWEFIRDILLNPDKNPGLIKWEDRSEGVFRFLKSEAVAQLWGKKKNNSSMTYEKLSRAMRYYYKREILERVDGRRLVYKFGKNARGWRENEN
# Outline: as §1
# [7] = target: SPI1 (Homo sapiens, UniProt P17947 1-270); settings: protein: recombinant; tags: N-terminal GST; dsDNA, one strand shown
# Outline: as §1
# [8] = target: SPIB (Homo sapiens, UniProt Q01892 1-262); settings: protein: recombinant; tags: N-terminal GST; dsDNA, one strand shown
# Outline: as §1
# [9] = target: T6, ELK3 (Homo sapiens, UniProt P41970 1-407); settings: protein: recombinant; tags: N-terminal GST; dsDNA, one strand shown
# T6 sequence: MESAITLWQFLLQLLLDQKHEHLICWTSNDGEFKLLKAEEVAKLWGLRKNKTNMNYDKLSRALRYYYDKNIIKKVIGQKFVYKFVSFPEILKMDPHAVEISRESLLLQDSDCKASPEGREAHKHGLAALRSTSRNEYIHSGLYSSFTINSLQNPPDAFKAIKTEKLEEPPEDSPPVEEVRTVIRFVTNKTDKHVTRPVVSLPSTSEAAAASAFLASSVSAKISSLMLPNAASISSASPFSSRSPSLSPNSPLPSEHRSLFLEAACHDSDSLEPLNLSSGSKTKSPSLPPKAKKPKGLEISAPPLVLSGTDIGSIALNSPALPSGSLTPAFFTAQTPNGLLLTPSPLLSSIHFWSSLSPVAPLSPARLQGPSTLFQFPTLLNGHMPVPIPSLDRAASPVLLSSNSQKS
# Outline: as §1
# [10] = target: T7, FEV (Homo sapiens, UniProt Q99581 1-238); settings: protein: recombinant; tags: N-terminal GST; dsDNA, one strand shown
# T7 sequence: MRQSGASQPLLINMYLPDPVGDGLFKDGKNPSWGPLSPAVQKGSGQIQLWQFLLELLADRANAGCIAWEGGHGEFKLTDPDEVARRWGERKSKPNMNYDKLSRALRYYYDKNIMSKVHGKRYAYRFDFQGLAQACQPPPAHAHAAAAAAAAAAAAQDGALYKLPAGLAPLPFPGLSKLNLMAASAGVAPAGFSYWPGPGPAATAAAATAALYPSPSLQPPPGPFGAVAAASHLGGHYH
# Outline: as §1
# [11] = target: ETV5 (Homo sapiens, UniProt P41161 1-510); settings: protein: recombinant; tags: N-terminal GST; dsDNA, one strand shown
# Outline: as §1
# [12] = target: HSF1 (Homo sapiens, UniProt Q00613 1-529); settings: protein: recombinant; tags: N-terminal GST; chain copies: 3; dsDNA, one strand shown
# Outline: as §1
# [13] = target: T8, SPIC (Homo sapiens, UniProt Q8N5J4 1-248); settings: protein: recombinant; tags: N-terminal GST; dsDNA, one strand shown
# T8 sequence: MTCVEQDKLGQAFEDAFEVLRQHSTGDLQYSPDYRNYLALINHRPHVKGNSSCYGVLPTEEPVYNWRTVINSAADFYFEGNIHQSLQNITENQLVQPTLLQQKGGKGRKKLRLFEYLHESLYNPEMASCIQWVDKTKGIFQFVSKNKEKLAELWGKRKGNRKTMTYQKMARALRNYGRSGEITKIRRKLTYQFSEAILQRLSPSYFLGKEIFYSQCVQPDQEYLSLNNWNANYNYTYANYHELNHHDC
# Outline: as §1
# [14] = target: ELF4 (Homo sapiens, UniProt Q99607 1-663); settings: protein: recombinant; tags: N-terminal GST; dsDNA, one strand shown
# Outline: as §1
# [15] = target: T9, ELK4 (Homo sapiens, UniProt P28324-2 1-405); settings: protein: recombinant; tags: N-terminal GST; dsDNA, one strand shown
# T9 sequence: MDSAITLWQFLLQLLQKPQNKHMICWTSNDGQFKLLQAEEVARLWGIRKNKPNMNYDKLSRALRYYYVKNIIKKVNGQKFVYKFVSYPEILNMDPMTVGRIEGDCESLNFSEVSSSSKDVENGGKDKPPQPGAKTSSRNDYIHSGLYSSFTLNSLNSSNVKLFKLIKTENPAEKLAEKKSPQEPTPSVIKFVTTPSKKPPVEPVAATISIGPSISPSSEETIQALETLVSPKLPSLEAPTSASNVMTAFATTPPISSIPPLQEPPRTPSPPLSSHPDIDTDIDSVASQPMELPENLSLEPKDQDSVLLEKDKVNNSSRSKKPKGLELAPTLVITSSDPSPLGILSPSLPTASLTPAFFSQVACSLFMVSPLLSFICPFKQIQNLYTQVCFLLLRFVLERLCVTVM
# Outline: as §1
# [16] = target: T10, ETV2 (Homo sapiens, UniProt O00321 1-342); settings: protein: recombinant; tags: N-terminal GST; dsDNA, one strand shown
# T10 sequence: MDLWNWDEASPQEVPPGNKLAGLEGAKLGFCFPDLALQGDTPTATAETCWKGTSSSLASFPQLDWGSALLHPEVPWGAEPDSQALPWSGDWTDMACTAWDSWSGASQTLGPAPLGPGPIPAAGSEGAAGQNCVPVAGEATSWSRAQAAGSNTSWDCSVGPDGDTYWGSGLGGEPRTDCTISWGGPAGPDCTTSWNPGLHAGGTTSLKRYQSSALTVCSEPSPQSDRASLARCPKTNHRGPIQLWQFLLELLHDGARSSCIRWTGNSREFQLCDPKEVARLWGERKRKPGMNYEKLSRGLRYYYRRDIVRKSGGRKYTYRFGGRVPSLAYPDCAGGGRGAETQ
# Outline: as §1
# [17] = target: T11, ELF3 (Homo sapiens, UniProt P78545 1-371); settings: protein: recombinant; tags: N-terminal GST; dsDNA, one strand shown
# T11 sequence: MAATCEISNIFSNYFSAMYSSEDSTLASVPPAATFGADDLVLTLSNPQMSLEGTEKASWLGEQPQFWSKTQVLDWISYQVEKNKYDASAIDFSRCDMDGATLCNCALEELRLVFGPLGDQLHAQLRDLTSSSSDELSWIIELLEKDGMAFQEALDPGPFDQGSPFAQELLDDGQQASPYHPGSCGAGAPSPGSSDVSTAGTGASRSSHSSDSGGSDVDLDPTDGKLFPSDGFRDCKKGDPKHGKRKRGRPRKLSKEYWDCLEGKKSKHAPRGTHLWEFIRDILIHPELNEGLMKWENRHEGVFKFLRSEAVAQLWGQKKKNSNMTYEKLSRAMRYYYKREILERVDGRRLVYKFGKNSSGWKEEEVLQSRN
# Outline: as §1
# [18] = target: CRX (Homo sapiens, UniProt O43186 1-299); settings: protein: recombinant; tags: N-terminal GST; dsDNA, one strand shown
# Outline: as §1
# [19] = target: ETV1 (Homo sapiens, UniProt P50549 1-477); settings: protein: recombinant; tags: N-terminal GST; dsDNA, one strand shown
# Outline: as §1
# Chain of SPIB (Q01892 whole entry): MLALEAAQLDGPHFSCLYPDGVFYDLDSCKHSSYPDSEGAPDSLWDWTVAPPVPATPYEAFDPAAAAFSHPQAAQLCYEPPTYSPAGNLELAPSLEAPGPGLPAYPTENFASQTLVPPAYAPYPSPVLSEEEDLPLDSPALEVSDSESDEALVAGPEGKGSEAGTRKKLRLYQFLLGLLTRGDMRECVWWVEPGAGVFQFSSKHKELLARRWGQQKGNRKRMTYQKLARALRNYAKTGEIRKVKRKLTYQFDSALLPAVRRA
# Chain of ETV5 (P41161 whole entry): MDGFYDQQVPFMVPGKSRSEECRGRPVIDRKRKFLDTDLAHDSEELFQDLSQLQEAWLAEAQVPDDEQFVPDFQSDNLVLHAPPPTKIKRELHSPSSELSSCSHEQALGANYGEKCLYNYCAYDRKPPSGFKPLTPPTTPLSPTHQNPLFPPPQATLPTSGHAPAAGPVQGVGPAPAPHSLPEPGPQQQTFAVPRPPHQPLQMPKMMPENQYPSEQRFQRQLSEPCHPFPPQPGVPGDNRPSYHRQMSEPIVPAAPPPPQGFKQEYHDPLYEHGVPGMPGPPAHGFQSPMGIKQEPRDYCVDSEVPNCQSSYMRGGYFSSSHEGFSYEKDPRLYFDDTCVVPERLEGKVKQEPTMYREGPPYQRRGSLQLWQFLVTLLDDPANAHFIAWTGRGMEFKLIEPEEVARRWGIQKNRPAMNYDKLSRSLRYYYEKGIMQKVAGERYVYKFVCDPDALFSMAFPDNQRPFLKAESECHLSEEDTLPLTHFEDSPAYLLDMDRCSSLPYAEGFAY
# Chain of CRX (O43186 whole entry): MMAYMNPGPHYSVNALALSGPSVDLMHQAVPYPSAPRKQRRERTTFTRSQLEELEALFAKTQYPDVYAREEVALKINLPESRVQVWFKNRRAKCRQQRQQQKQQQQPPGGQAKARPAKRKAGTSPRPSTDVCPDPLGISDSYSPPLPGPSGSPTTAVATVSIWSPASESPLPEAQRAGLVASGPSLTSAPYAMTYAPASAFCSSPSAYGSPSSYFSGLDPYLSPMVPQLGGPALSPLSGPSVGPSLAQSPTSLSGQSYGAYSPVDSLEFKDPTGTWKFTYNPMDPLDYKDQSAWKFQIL
# Chain of HSF1 (Q00613 whole entry): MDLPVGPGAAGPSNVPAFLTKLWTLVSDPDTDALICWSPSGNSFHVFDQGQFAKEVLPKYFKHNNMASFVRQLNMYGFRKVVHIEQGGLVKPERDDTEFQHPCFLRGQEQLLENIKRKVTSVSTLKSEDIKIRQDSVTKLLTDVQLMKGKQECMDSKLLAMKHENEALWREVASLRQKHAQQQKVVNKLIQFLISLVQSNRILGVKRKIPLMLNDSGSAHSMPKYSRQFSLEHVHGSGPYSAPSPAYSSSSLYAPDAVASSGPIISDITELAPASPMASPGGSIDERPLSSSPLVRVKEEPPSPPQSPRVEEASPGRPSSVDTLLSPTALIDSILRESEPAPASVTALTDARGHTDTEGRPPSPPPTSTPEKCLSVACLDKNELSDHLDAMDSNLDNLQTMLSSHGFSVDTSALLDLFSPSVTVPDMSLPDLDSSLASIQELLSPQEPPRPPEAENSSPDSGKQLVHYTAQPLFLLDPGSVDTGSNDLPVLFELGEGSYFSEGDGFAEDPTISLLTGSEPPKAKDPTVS
# Chain of ELF4 (Q99607 whole entry): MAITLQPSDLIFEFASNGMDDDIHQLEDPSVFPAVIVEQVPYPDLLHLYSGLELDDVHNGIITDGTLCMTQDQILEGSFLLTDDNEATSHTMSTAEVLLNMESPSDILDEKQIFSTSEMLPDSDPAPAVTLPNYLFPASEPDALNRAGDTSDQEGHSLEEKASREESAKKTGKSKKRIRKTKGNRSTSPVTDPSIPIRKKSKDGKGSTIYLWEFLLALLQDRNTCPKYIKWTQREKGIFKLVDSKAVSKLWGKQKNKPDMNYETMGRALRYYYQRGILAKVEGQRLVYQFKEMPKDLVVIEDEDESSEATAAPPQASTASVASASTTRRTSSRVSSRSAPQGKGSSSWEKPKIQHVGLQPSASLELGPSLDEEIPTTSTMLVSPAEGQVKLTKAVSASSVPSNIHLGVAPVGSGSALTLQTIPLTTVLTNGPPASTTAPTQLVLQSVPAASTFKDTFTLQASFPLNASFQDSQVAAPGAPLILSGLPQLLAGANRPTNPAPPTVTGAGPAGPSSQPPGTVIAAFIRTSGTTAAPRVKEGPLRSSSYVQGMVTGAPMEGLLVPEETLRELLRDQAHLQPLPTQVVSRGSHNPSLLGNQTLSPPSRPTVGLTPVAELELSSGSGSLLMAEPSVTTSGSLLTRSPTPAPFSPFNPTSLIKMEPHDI
# Chain of ELF1 (P32519 whole entry): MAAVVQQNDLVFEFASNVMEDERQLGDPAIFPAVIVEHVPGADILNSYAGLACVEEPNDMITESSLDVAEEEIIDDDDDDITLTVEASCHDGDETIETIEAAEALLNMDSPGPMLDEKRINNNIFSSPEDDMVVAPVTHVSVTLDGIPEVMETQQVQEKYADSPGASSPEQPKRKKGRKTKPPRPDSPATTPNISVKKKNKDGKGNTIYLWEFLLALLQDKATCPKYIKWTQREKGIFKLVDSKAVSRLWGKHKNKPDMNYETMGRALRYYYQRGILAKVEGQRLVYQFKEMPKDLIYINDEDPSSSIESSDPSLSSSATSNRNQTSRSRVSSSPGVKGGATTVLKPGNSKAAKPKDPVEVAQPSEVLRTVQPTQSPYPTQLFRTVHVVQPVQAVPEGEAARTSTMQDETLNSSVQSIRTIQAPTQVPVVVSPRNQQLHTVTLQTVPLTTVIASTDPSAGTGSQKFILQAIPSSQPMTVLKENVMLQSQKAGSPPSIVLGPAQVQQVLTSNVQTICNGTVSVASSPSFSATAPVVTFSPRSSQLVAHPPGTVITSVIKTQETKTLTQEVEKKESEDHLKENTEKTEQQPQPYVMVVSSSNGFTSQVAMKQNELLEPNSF
# Chain of ETV1 (P50549 whole entry): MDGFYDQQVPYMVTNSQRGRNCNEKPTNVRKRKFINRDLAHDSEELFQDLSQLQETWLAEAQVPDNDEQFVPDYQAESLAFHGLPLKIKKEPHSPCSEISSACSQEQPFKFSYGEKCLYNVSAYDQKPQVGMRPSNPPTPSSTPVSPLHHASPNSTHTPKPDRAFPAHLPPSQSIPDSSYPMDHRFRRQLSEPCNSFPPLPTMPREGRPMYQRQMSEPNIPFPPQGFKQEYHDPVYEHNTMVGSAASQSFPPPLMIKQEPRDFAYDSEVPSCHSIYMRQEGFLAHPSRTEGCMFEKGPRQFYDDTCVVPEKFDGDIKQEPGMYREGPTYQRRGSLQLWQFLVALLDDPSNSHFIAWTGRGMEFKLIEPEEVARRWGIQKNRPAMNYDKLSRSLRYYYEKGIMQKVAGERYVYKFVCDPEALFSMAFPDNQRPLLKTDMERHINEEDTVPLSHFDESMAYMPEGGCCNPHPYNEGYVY
sequence,measurement,setting,value
TTGACC,binding signal,[1],"1.4 fold enrichment (6-mer frequency, TF over GST control)"
same,binding signal,[2],"1.44 fold enrichment (6-mer frequency, TF over GST control)"
same,binding signal,[3],"1.56 fold enrichment (6-mer frequency, TF over GST control)"
same,binding signal,[4],"1.49 fold enrichment (6-mer frequency, TF over GST control)"
same,binding signal,[5],"1.43 fold enrichment (6-mer frequency, TF over GST control)"
same,binding signal,[6],"1.46 fold enrichment (6-mer frequency, TF over GST control)"
same,binding signal,[7],"1.34 fold enrichment (6-mer frequency, TF over GST control)"
same,binding signal,[8],"1.46 fold enrichment (6-mer frequency, TF over GST control)"
same,binding signal,[9],"1.54 fold enrichment (6-mer frequency, TF over GST control)"
same,binding signal,[10],"1.33 fold enrichment (6-mer frequency, TF over GST control)"
same,binding signal,[11],"1.41 fold enrichment (6-mer frequency, TF over GST control)"
same,binding signal,[12],"1.16 fold enrichment (6-mer frequency, TF over GST control)"
same,binding signal,[13],"1.45 fold enrichment (6-mer frequency, TF over GST control)"
same,binding signal,[14],"1.44 fold enrichment (6-mer frequency, TF over GST control)"
same,binding signal,[15],"1.4 fold enrichment (6-mer frequency, TF over GST control)"
same,binding signal,[16],"1.38 fold enrichment (6-mer frequency, TF over GST control)"
same,binding signal,[17],"1.27 fold enrichment (6-mer frequency, TF over GST control)"
same,binding signal,[18],"1.19 fold enrichment (6-mer frequency, TF over GST control)"
same,binding signal,[19],"1.41 fold enrichment (6-mer frequency, TF over GST control)"
